Measured values as given in PubChem BioAssay (EPA / NIEHS).
The source made the active and inactive calls. Rule for the calls: active = hit-call score of the fitted dose curve at least 0.9, where 1 is the maximum; inactive = score below 0.9.

Experiments:
Conditions in all cases: mRNA level, 48 h; actives raise or lower the signal
[1] = read-out: ABC Transporter (ABCC2), ABCC2 (gene 1244); assay: LTEA_HepaRG_ABCC2: Life Technologies and Expression Analysis (LTEA) Assay for ABC Transporter (ABCC2) using HepaRG (AID 2283464)
Outline: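 HepaRG cells were plated 48 h, switched to serum-free induction medium, then exposed in duplicate for 48 h to 8 concentrations (top 100 uM, half-log steps, 0.5% DMSO). ABCC2 mRNA was measured by qRT-PCR normalized to ACTB/GAPDH/POLR2A; bidirectional fitting versus DMSO.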

[2] = read-out: Broad substrate specificity ATP-binding cassette transporter ABCG2 (Homo sapiens) (UniProt Q9UNQ0); assay: LTEA_HepaRG_ABCG2: Life Technologies and Expression Analysis (LTEA) Assay for ABC Transporter (ABCG2) using HepaRG (AID 2283465)
Outline: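 Read-out is ABCG2 mRNA induction or loss quantified by qRT-PCR after 48 h chemical treatment of human HepaRG cells, normalized to three housekeeping genes. Concentrations reached 100 uM top in half-log steps; fitting was bidirectional against 0.5% DMSO.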

[3] = read-out: ATP-citrate lyase (ACLY), ACLY (gene 47); assay: LTEA_HepaRG_ACLY: Life Technologies and Expression Analysis (LTEA) Assay for ATP-citrate lyase (ACLY) using HepaRG (AID 2283466)
Outline: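 HepaRG, 48 h exposure, 8-pt half-log dilutions (top 100 uM), 0.5% DMSO. Readout: ACLY mRNA, TaqMan qRT-PCR, housekeeping-normalized (ACTB/GAPDH/POLR2A). Bidirectional curve fit vs DMSO.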

[4] = read-out: Peroxisomal acyl-coenzyme A oxidase 1 (ACOX1) gene, ACOX1 (gene 51); assay: LTEA_HepaRG_ACOX1: Life Technologies and Expression Analysis (LTEA) Assay for Peroxisomal acyl-coenzyme A oxidase 1 (ACOX1) gene using HepaRG (AID 2283467)
Outline: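 Measured by qRT-PCR against three housekeeping genes: ACOX1 transcript change in human HepaRG cells after 48 h dosing. Concentrations ran up to 100 uM in half-log steps. Curves were fitted bidirectionally relative to 0.5% DMSO.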

[5] = read-out: Bcl-2 (BAD) gene, BAD (gene 572); assay: LTEA_HepaRG_BAD: Life Technologies and Expression Analysis (LTEA) Assay for Bcl-2 (BAD) gene using HepaRG (AID 2283469)
Outline: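 BAD transcript change, measured by qRT-PCR against three housekeeping genes and fitted in both directions relative to 0.5% DMSO, after 48 h chemical treatment of human HepaRG liver cells at concentrations up to 100 uM.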

[6] = read-out: Bcl-2 (BAX) gene, BAX (gene 581); assay: LTEA_HepaRG_BAX: Life Technologies and Expression Analysis (LTEA) Assay for Bcl-2 (BAX) gene using HepaRG (AID 2283470)
Outline: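 Differentiated human HepaRG cells, plated 48 h then switched to serum-free induction medium, were exposed 48 h to 8 half-log concentrations up to 100 uM in 0.5% DMSO; BAX mRNA measured by qRT-PCR, normalized to ACTB, GAPDH, POLR2A.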

[7] = read-out: adenosine kinase (ADK) gene, ADK (gene 132); assay: LTEA_HepaRG_ADK: Life Technologies and Expression Analysis (LTEA) Assay for adenosine kinase (ADK) gene using HepaRG (AID 2283471)
Outline: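 Read-out is ADK transcript level measured by qRT-PCR and normalised to three housekeeping genes. Cells are human HepaRG, dosed for 48 h at up to 100 uM in 0.5% DMSO. Gain or loss of signal is fitted against DMSO controls.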

[8] = read-out: Alpha-fetoprotein (AFP) gene, AFP (gene 174); assay: LTEA_HepaRG_AFP: Life Technologies and Expression Analysis (LTEA) Assay for Alpha-fetoprotein (AFP) gene using HepaRG (AID 2283472)
Outline: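 Human HepaRG cells plated 48 h, then switched to serum-free induction medium and exposed in duplicate for 48 h to 8-point half-log series from 100 uM in 0.5% DMSO. AFP mRNA by qRT-PCR, normalized to ACTB, GAPDH, POLR2A; bidirectional fit versus DMSO.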

[9] = read-out: BCL2L11 (gene 10018); assay: LTEA_HepaRG_BCL2L11: Life Technologies and Expression Analysis (LTEA) Assay for Bcl-2 (BCL2L11) gene using HepaRG (AID 2283473)
Outline: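 Differentiated human HepaRG cells in serum-free induction medium were exposed in duplicate for 48 h to eight concentrations (top 100 uM, half-log steps, 0.5% DMSO). BCL2L11 mRNA was quantified by TaqMan qRT-PCR, normalized to ACTB/GAPDH/POLR2A, bidirectional fit versus DMSO.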

[10] = read-out: Apolipoprotein A-V (APOA5) gene, APOA5 (gene 116519); assay: LTEA_HepaRG_APOA5: Life Technologies and Expression Analysis (LTEA) Assay for Apolipoprotein A-V (APOA5) gene using HepaRG (AID 2283474)
Outline: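 Differentiated human HepaRG cells were exposed in duplicate for 48 h to eight half-log concentrations from 100 uM in 0.5% DMSO. APOA5 mRNA was quantified by TaqMan qRT-PCR, normalized to ACTB, GAPDH and POLR2A, and fitted bidirectionally against DMSO.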

[11] = read-out: Apoptosis regulator Bcl-2 (Homo sapiens) (UniProt P10415); assay: LTEA_HepaRG_BCL2: Life Technologies and Expression Analysis (LTEA) Assay for Bcl-2 gene using HepaRG (AID 2283475)
Outline: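 Differentiated HepaRG cells in serum-free induction medium were exposed for 48 h to eight half-log concentrations up to 100 uM in 0.5% DMSO, in duplicate. BCL2 mRNA was quantified by TaqMan qRT-PCR normalised to ACTB, GAPDH and POLR2A, with bidirectional fitting versus DMSO.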

[12] = read-out: Caspase-3 (Homo sapiens) (UniProt P42574); assay: LTEA_HepaRG_CASP3: Life Technologies and Expression Analysis (LTEA) Assay for cysteine-aspartic acid protease (CASP3) using HepaRG (AID 2283477)
Outline: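 Differentiated human HepaRG cells in serum-free induction medium were exposed 48 h to 8-point half-log concentrations from 100 uM (0.5% DMSO vehicle). CASP3 mRNA was measured by qRT-PCR, normalised to ACTB, GAPDH and POLR2A, with bidirectional fitting against DMSO.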

[13] = read-out: Cytochrome P450 (CYP24A1), CYP24A1 (gene 1591); assay: LTEA_HepaRG_CYP24A1: Life Technologies and Expression Analysis (LTEA) Assay for Cytochrome P450 (CYP24A1) using HepaRG (AID 2283478)
Outline: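 Differentiated HepaRG cells, pre-cultured 48 h, were exposed in duplicate for 48 h in serum-free induction medium to 8 half-log concentrations (top 100 uM, 0.5% DMSO). CYP24A1 mRNA was quantified by TaqMan qRT-PCR, normalized to ACTB/GAPDH/POLR2A, fitted bidirectionally versus DMSO.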

[14] = read-out: Cytochrome P450 (CYP1A2), CYP1A2 (gene 1544); assay: LTEA_HepaRG_CYP1A2: Life Technologies and Expression Analysis (LTEA) Assay for Cytochrome P450 (CYP1A2) using HepaRG (AID 2283479)
Outline: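 Differentiated human HepaRG cells in serum-free induction medium were exposed in duplicate for 48 h to 8-point half-log concentrations up to 100 uM in 0.5% DMSO. CYP1A2 mRNA measured by qRT-PCR, normalized to ACTB, GAPDH, POLR2A; bidirectional fit vs DMSO.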

[15] = read-out: cysteine-aspartic acid protease (CASP8), CASP8 (gene 841); assay: LTEA_HepaRG_CASP8: Life Technologies and Expression Analysis (LTEA) Assay for cysteine-aspartic acid protease (CASP8) using HepaRG (AID 2283480)
Outline: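 HepaRG, 48 h exposure, duplicate wells; 8 conc, half-log from 100 uM, 0.5% DMSO. Serum-free induction medium. CASP8 mRNA by TaqMan qRT-PCR, norm. ACTB/GAPDH/POLR2A; gain/loss fitted vs DMSO.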

[16] = read-out: Cytochrome P450 (CYP2B6), CYP2B6 (gene 1555); assay: LTEA_HepaRG_CYP2B6: Life Technologies and Expression Analysis (LTEA) Assay for Cytochrome P450 (CYP2B6) using HepaRG (AID 2283481)
Outline: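 Differentiated HepaRG cells, serum-free induction medium, exposed 48 h in duplicate to 8-point half-log concentrations from 100 uM in 0.5% DMSO. CYP2B6 mRNA by qRT-PCR, normalized to ACTB, GAPDH, POLR2A; bidirectional fit versus DMSO.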

[17] = read-out: Cytochrome P450 2C19 (Homo sapiens) (UniProt P33261); assay: LTEA_HepaRG_CYP2C19: Life Technologies and Expression Analysis (LTEA) Assay for CYP2C19 using HepaRG (AID 2283482)
Outline: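 Differentiated human HepaRG cells were exposed for 48 h in serum-free induction medium to 8 concentrations (top 100 uM, half-log steps, 0.5% DMSO). CYP2C19 mRNA was measured by qRT-PCR, normalized to ACTB/GAPDH/POLR2A, and fitted bidirectionally against DMSO.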

[18] = read-out: CYP2C8 (gene 1558); assay: LTEA_HepaRG_CYP2C8: Life Technologies and Expression Analysis (LTEA) Assay for CYP2C8 using HepaRG (AID 2283483)
Outline: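 CYP2C8 mRNA induction or loss, by qRT-PCR normalized to ACTB/GAPDH/POLR2A, is read in HepaRG cells after 48 h treatment. Concentrations run from 100 uM down in half-log dilutions, with 0.5% DMSO as vehicle and baseline.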

[19] = read-out: Alkaline Phosphatase, Placental (ALPP) gene, ALPP (gene 250); assay: LTEA_HepaRG_ALPP: Life Technologies and Expression Analysis (LTEA) Assay for Alkaline Phosphatase, Placental (ALPP) gene using HepaRG (AID 2283468)
Outline: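 Differentiated human HepaRG cells were plated and cultured 48 h, then exposed in duplicate for 48 h in serum-free induction medium to eight half-log concentrations from 100 uM in 0.5% DMSO. ALPP mRNA was measured by TaqMan qRT-PCR, normalized to ACTB, GAPDH, POLR2A.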

[20] = read-out: Bcl-2 (BID) gene, BID (gene 637); assay: LTEA_HepaRG_BID: Life Technologies and Expression Analysis (LTEA) Assay for Bcl-2 (BID) gene using HepaRG (AID 2283476)
Outline: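 Differentiated HepaRG cells in serum-free induction medium were exposed in duplicate for 48 h to eight half-log concentrations up to 100 uM in 0.5% DMSO. BID mRNA was quantified by qRT-PCR, normalized to ACTB, GAPDH and POLR2A.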

Measured: AC50

Chain of Apoptosis regulator Bcl-2 (Homo sapiens) (P10415 whole entry, looked up): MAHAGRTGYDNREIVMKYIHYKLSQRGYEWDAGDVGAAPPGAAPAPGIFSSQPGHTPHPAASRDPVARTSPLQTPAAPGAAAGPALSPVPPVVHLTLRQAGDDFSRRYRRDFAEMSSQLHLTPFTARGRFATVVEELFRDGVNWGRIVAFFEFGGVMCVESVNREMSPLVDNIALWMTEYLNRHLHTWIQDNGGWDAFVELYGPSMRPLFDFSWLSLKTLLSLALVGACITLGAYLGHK
Chain of Caspase-3 (Homo sapiens) (P42574 whole entry, looked up): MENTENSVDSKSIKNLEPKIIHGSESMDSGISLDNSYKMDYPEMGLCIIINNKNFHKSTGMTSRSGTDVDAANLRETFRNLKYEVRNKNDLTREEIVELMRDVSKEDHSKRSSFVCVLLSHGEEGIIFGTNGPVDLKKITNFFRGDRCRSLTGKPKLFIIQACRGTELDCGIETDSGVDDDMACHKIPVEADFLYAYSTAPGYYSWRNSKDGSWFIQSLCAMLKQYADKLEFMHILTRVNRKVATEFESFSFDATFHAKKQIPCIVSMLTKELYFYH
Chain of Broad substrate specificity ATP-binding cassette transporter ABCG2 (Homo sapiens) (Q9UNQ0 whole entry, looked up): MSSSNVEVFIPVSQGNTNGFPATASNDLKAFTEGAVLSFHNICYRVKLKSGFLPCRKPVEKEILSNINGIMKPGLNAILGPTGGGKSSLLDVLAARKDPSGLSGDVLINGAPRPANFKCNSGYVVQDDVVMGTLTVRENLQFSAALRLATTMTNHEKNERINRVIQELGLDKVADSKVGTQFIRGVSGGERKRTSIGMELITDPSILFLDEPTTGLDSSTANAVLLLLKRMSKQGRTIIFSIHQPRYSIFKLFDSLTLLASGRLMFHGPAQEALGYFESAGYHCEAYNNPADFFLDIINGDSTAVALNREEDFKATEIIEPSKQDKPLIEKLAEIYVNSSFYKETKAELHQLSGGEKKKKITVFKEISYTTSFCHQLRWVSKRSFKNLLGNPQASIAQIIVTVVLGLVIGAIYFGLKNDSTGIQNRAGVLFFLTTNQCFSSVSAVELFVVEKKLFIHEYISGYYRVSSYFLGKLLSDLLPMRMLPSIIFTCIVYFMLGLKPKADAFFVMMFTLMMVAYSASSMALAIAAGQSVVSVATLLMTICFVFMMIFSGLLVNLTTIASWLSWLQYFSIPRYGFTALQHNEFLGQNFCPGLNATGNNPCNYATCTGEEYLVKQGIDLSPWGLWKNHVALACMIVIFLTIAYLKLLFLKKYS
Chain of Cytochrome P450 2C19 (Homo sapiens) (P33261 whole entry, looked up): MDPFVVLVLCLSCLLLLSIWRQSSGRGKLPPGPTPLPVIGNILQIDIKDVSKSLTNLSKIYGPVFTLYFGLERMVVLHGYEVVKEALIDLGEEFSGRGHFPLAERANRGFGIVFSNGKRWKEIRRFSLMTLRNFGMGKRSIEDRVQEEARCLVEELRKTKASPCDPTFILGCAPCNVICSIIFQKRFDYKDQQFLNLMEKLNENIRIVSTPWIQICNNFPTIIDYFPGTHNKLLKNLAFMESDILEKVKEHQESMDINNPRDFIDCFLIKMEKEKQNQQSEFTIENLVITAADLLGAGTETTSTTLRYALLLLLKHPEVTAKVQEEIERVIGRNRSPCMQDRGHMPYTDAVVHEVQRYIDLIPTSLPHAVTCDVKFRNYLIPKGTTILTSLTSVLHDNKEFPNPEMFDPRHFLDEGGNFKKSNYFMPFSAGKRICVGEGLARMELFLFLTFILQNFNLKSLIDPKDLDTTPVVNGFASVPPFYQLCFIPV

CCCCCCCCCCCC[N+](C)(C)C
active: [1] 50 µM | [2] 67.5 µM | [3] 83.3 µM | [4] 77.8 µM | [6] 84.6 µM | [9] 90.3 µM | [10] 79.4 µM | [11] 84.4 µM | [16] 92.4 µM | [17] 93.6 µM | [18] 78.4 µM
inactive: [5] | [7] | [8] | [12] | [13] | [14] | [15]

Cc1cn([C@H]2C[C@H](N=[N+]=[N-])[C@@H](CO)O2)c(=O)[nH]c1=O
inactive: [1] | [2] | [3] | [4] | [19] | [5] | [6] | [7] | [8] | [9] | [10] | [11] | [12] | [13] | [14] | [15] | [16] | [17] | [18]

C[C@]12CC[C@@H]3c4ccc(O)cc4CC[C@H]3[C@@H]1CCC2=O
active: [2] 16.7 µM | [8] 26.6 µM
inactive: [1] | [3] | [4] | [19] | [5] | [6] | [7] | [9] | [10] | [11] | [12] | [15]

CO[C@H]1/C=C/O[C@@]2(C)Oc3c(C)c(O)c4c(O)c(c(/C=N/N5CCN(C)CC5)c(O)c4c3C2=O)NC(=O)/C(C)=C\C=C\[C@H](C)[C@H](O)[C@@H](C)[C@@H](O)[C@@H](C)[C@H](OC(C)=O)[C@@H]1C
inactive: [2] | [3] | [4] | [5] | [6] | [7] | [9] | [10] | [11] | [12] | [13] | [15]
active: [1] 0.344 µM | [8] 13 µM | [14] 0.563 µM | [16] 0.359 µM | [17] 0.427 µM | [18] 0.232 µM

CC(C)(C)c1cc(/C=C2\SC(N)=NC2=O)cc(C(C)(C)C)c1O
inactive: [2] | [5] | [6] | [8] | [10] | [13] | [18]
active: [1] 27.6 µM | [3] 82 µM | [4] 26.1 µM | [7] 23.5 µM | [9] 96.8 µM | [11] 21.1 µM | [12] 15.8 µM | [15] 27.8 µM | [16] 93.7 µM | [17] 26.3 µM

Cc1c2ccccc2c(C)c2c1ccc1ccccc12
inactive: [1] | [3] | [5] | [7] | [20] | [12] | [13] | [15]
active: [2] 12.8 µM | [4] 27.7 µM | [6] 63.1 µM | [8] 51.5 µM | [9] 29.6 µM | [10] 50 µM | [11] 78.3 µM | [16] 50 µM | [17] 75.9 µM | [18] 37.7 µM
